The text below walks through data of ChEMBL document CHEMBL4513146, “CO-ADD screening of Karazin Kharkiv National University (Ukraine) compounds”.

Measured potencies and affinities stand elsewhere.

The subject of assay [1] is Klebsiella pneumoniae. To be noted: Concentration 32 ug.mL-1;; ASSAY_TEST Inhibition of Bacterial Growth; detection method Absorption (OD600); MEDIA CAMHB; plate type 384well; NBS; CORNING #3640; time 18 hr.
For assay [2], the system named is Candida albicans. The conditions noted are these: Concentration 32 ug.mL-1; ASSAY_TEST Inhibition of Fungal Growth; detection method Absorption (OD530).
In assay [3] the test system is Cryptococcus neoformans. To be noted: Concentration 32 ug.mL-1; ASSAY_TEST Inhibition of Fungal Growth; detection method Resazurin; Absorption (OD600-OD570); plate type 384well; NBS; CORNING #3640. (The colour change of resazurin is a common sign of viable cells or microbes.)

The term Inhibition denotes the drop in the measured response relative to a control, in per cent.

For the compound `COc1ccc(-c2cc3c4nn(CC(=O)Nc5ccc(F)cc5)c(=O)n4ccn3n2)cc1`, the Inhibition is reported as 1.02% in assay [1], 15.17% in assay [2] and -16.6% in assay [3].
With `CCCCc1ccc(NC(=O)CSc2nnc3c4cc(-c5ccc(C)cc5)nn4ccn23)cc1`, the Inhibition in assay [1] was 4.94%; in assay [2] it was 0.26%; in assay [3], -7.77%.
Take `Cc1ccc(Cl)cc1NC(=O)CSc1nnc2ccc(C(=O)Nc3cccc(F)c3)cn12`: the results for the Inhibition in assay [1], in assay [2] and in assay [3] were 3.53%, 4.15% and -1.38%, respectively.
Consider `COc1ccc(NC(=O)Cn2nc3ccc(SCc4ccc(Cl)cc4)nn3c2=O)cc1Cl`, for which the Inhibition is -2.5% in assay [1], 38.9% in assay [2] and -13.55% in assay [3].
For `Cc1cccc(NC(=O)CSc2nnc3c(=O)n(-c4ccccc4)ccn23)c1` the same measures were 3.26%, 1.31% and -14.94%.
For `O=C(CCc1nnc2c(N3CCCCC3)nc3ccccc3n12)NCc1ccc(F)cc1`, in that order: 6.52%, 8.78% and -23.71%.
Regarding `CCc1ccccc1Sc1nccn2c(=O)n(CC(=O)NCc3cccs3)nc12`, the Inhibition in assay [1] is -0.44%; in assay [2] it was 4.04%; in assay [3], -9.94%.
`CCCCOc1ccc(-c2cc3c4nnc(SCC(=O)Nc5ccccc5F)n4ccn3n2)cc1`: the Inhibition is -0.1% in assay [1], 7.26% in assay [2] and -10.98% in assay [3].
Consider `Cc1nnc2c(S(=O)(=O)N(Cc3cccc(F)c3)c3ccc(C(C)C)cc3)cccn12`, for which the Inhibition in assay [1] was 9.6%; in assay [2], 6.76%; in assay [3], -6.4%.
On to `COc1cccc(-n2ccn3c(SCC(=O)c4ccc(Br)cc4)nnc3c2=O)c1`, for which the Inhibition was 9.61% in assay [1], 5.24% in assay [2] and -5.95% in assay [3].
`COC(=O)c1ccc(NC(=O)Cn2nc3c(Oc4ccccc4C)nccn3c2=O)cc1`: the results for the Inhibition in assay [1], in assay [2] and in assay [3] were -1.16%, 1.31% and -4.07%, respectively.
In the case of `CCc1ccccc1Sc1nccn2c(=O)n(CC(=O)Nc3ccc(OC)cc3)nc12`, the values for the Inhibition in assay [1], in assay [2] and in assay [3] were 0.32%, 4.23% and -13.58%, respectively.
On to `CCc1ccc(N(Cc2ccc(C)cc2)S(=O)(=O)c2cccn3cnnc23)cc1`, for which the values for the Inhibition in assay [1], in assay [2] and in assay [3] were -0.39%, 4.26% and -5.61%, respectively.
`COc1ccc2[nH]cc(C(=O)CSc3nnc4c(=O)n(-c5cccc(Cl)c5C)ccn34)c2c1`: the Inhibition in assay [1] is 5.78%; in assay [2], 2.95%; in assay [3], -9.58%.
Turning to `COC(=O)c1cccc(NC(=O)Cn2nc3c(Sc4ccc(C)cc4C)nccn3c2=O)c1`, the Inhibition in assay [1] is given as 13.86%; in assay [2], -2.57%; in assay [3], -30.13%.
For `CCc1ccc(N(Cc2ccccc2Cl)S(=O)(=O)c2cccn3c(C)nnc23)cc1`, in that order: 4.84%, 5.69% and -4.25%.
For `O=C(Cn1nc2c3cc(-c4ccc(Cl)cc4)nn3ccn2c1=O)Nc1ccc(F)cc1`, the Inhibition in assay [1] is recorded as 10.41%; in assay [2] it was 1.82%; in assay [3], -10.24%.
For `Cc1cccc(N(CC(=O)OC(C)(C)C)S(=O)(=O)c2cccn3c(C)nnc23)c1`, in that order: 8.25%, 2.37% and -7.45%.
Regarding `COc1ccc(CN(c2ccc(F)cc2)S(=O)(=O)c2ccc3nnc(C)n3c2)cc1F`, the values for the Inhibition in assay [1], in assay [2] and in assay [3] were 2.68%, 1.42% and -6.58%, respectively.
Consider `O=C(Cn1nc2ccc(SC3CCCCC3)nn2c1=O)Nc1ccc(F)c(F)c1`, for which the Inhibition in assay [1] is on record as 13.05%; in assay [2] it was 13.65%; in assay [3], -16.79%.
In the case of `CCc1ccccc1NC(=O)Cn1nc2c(Sc3ccccc3CC)nccn2c1=O`, the Inhibition in assay [1] is listed as 12.45%; in assay [2], 3.69%; in assay [3], -11.06%.
In the case of `Cc1ccc(-c2cc3c4nnc(CCC(=O)NCc5ccc(F)c(Cl)c5)n4ccn3n2)cc1C`, the Inhibition in assay [1] was 10.99%; in assay [2], 2.11%; in assay [3], -43.73%.
As to `CCOc1ccccc1NC(=O)Cn1nc2c(N3CCN(c4ccccc4C)CC3)nccn2c1=O`, the Inhibition in assay [1] is -9.36%; in assay [2], 21.63%; in assay [3], -5.29%.
Regarding `Cc1ccc(NC(=O)CSc2nnc3c4cc(-c5ccccc5)nn4ccn23)c(C)c1`, the Inhibition in assay [1] was -1.1%; in assay [2], 4.18%; in assay [3], -18.24%.
As to `Cc1ccccc1N1CCN(c2nccn3c(=O)n(CC(=O)NCc4cc(F)cc(F)c4)nc23)CC1`, the Inhibition in assay [1] is 4.01%; in assay [2] it was 0.32%; in assay [3], -4.76%.
On to `COc1ccc(NC(=O)c2ccc3nn(CC(=O)Nc4cccc(SC)c4)c(=O)n3c2)cc1`, for which the values for the Inhibition in assay [1], in assay [2] and in assay [3] were -1.25%, 7.63% and -24.03%, respectively.
With `COc1ccc(CNC(=O)Cn2nc3c(N4CCOCC4)nccn3c2=O)cc1`, the Inhibition in assay [1] was 16.6%; in assay [2] it was 6.15%; in assay [3], -8.83%.
For `Cc1cccc(N(Cc2ccccc2F)S(=O)(=O)c2ccc3nncn3c2)c1`, in that order: -1.12%, 0.03% and -7.87%.
Turning to `O=C(CSc1nnc2c(=O)n(-c3ccc(F)cc3)ccn12)c1ccccc1Cl`, the figures for the Inhibition in assay [1], in assay [2] and in assay [3] were 14.55%, 8.47% and -13.46%, respectively.
For `COc1cc(NC(=O)Cn2nc3ccc(SC4CCCCC4)nn3c2=O)cc(OC)c1`, the Inhibition is on record as 6.28% in assay [1], 4.08% in assay [2] and -40.43% in assay [3].
Take `CC(C)CCn1c(=O)c2sccc2n2c(=O)n(CC(=O)N(C)c3ccccc3)nc12`: the Inhibition is listed as 0.74% in assay [1], -2.64% in assay [2] and -16.67% in assay [3].
`COc1cc(OC)c(NC(=O)Cn2nc3ccc(SC4CCCCC4)nn3c2=O)cc1Cl`: the figures for the Inhibition in assay [1], in assay [2] and in assay [3] were 10.6%, 29.07% and -6.25%, respectively.
With `COc1ccccc1NC(=O)Cn1nc2c(SCc3ccccc3)nccn2c1=O`, the Inhibition in assay [1] was 0.49%; in assay [2], 5.7%; in assay [3], -17.11%.
Regarding `Cc1ccc(Oc2nccn3c(=O)n(CC(=O)Nc4ccc(F)cc4F)nc23)cc1`, the figures for the Inhibition in assay [1], in assay [2] and in assay [3] were 1.97%, 0.56% and -6.68%, respectively.
For the compound `COc1ccc(NC(=O)Cn2nc3c4cc(-c5ccc(C)cc5)nn4ccn3c2=O)c(OC)c1`, the Inhibition in assay [1] is reported as 9.2%; in assay [2], 7.88%; in assay [3] it was -29.92%.
As for `CCc1nnc2c(SCC(=O)Nc3cccc(Br)c3)nc3ccccc3n12`, the Inhibition in assay [1] is reported as 4.36%; in assay [2], 4.07%; in assay [3], -27.47%.
Turning to `O=c1c2sccc2n2c(=O)n(Cc3c(F)cccc3Cl)nc2n1CCc1ccccc1`, the Inhibition is listed as 4.07% in assay [1], 1.94% in assay [2] and -23.82% in assay [3].
Turning to `Cc1ccccc1Cn1nc2ccc(-c3ccccc3)nn2c1=O`, the Inhibition in assay [1] is 7.15%; in assay [2], 0.4%; in assay [3] it was -8.99%.
For `CCCCN(CC)c1ccc2nnc(CCc3nc(-c4ccc5c(c4)OCO5)no3)n2n1` the same measures were 3.82%, 3.29% and -4.25%.
For `COc1ccc(NC(=O)CSc2nnc3c(=O)n(-c4cccc(OC)c4)ccn23)cc1` the same measures were 5.61%, 2.12% and -13.19%.
Turning to `COc1ccc(-n2ccn3c(=O)n(Cc4ccccc4Cl)nc3c2=O)cc1Cl`, the Inhibition in assay [1] is 3.5%; in assay [2], 1.04%; in assay [3], 0.74%.
Turning to `N#CCSc1nnc2c(=O)n(-c3ccccc3)ccn12`, the Inhibition in assay [1] was 18.13%; in assay [2], 2.9%; in assay [3] it was -7.27%.
Regarding `CC(C)CCNC(=O)Cn1nc2n(Cc3ccco3)c(=O)c3sccc3n2c1=O`, the results for the Inhibition in assay [1], in assay [2] and in assay [3] were 8.27%, 3.16% and -8.69%, respectively.
For `COc1cccc(CNC(=O)CSc2nnc3c(=O)n(-c4ccc(C)c(C)c4)ccn23)c1OC`, the Inhibition in assay [1] is 8.73%; in assay [2] it was 0.37%; in assay [3], -5.22%.
Turning to `Cc1cccc(C)c1NC(=O)CSc1nnc2ccc(C(=O)Nc3cccc(F)c3)cn12`, the Inhibition in assay [1] was 10.23%; in assay [2], 10.31%; in assay [3] it was -3.65%.
For `O=c1c2sccc2n2c(=O)n(Cc3cccc(C(F)(F)F)c3)nc2n1Cc1cccs1` the same measures were 15.22%, 35.9% and -33.79%.
Take `Cc1cccc(Sc2nccn3c(=O)n(CC(=O)N4CCN(c5ccccc5)CC4)nc23)c1`: the Inhibition in assay [1] is 4.67%; in assay [2], 0.98%; in assay [3], -15.76%.
For the compound `CCCNC(=O)Cn1nc2cc(C)nc(Nc3cc(C)cc(C)c3)n2c1=O`, the figures for the Inhibition in assay [1], in assay [2] and in assay [3] were 18.12%, 5.03% and -9.02%, respectively.
As to `CC(C)(C)S(=O)(=O)c1ccc2nn(CC(=O)Nc3ccc4c(c3)OCO4)c(=O)n2n1`, the Inhibition was 2.44% in assay [1], 1.02% in assay [2] and -2.55% in assay [3].
`O=c1c2nnc(SCc3ccccc3F)n2ccn1-c1ccc(F)cc1`: the Inhibition is -2.87% in assay [1], 2.17% in assay [2] and -5.92% in assay [3].
Turning to `Cc1cccc(NC(=O)Cn2nc3ccc(-c4ccc(C)c(C)c4)nn3c2=O)c1`, the Inhibition in assay [1] is -0.51%; in assay [2], -1.03%; in assay [3] it was -12.34%.
With `CC(C)Cn1c(=O)c2sccc2n2c(=O)n(CC(N)=O)nc12`, the Inhibition is -1.97% in assay [1], -1.59% in assay [2] and -19.03% in assay [3].
With `O=C(CSc1nnc2c(=O)n(-c3ccc(Br)cc3)ccn12)c1c[nH]c2ccccc12`, the Inhibition is recorded as 21.01% in assay [1], 3.35% in assay [2] and -16.54% in assay [3].
For `Cc1cc(C)c(C(=O)CSc2nnc3c(=O)n(-c4ccc(F)c(F)c4)ccn23)cc1C`, in that order: 9.61%, 5.94% and -8.7%.
For the compound `COc1ccc(N(Cc2cc(F)cc(F)c2)S(=O)(=O)c2ccc3nnc(C)n3c2)cc1`, the results for the Inhibition in assay [1], in assay [2] and in assay [3] were 10.99%, 0.79% and -7.83%, respectively.
In the case of `Cc1ccc(Sc2ccc3nn(CC(=O)Nc4ccc(F)c(Cl)c4)c(=O)n3n2)cc1`, the Inhibition in assay [1] is reported as 6.66%; in assay [2], 6.36%; in assay [3] it was -7.28%.
`N#CCn1nc2n(CCC(=O)NC3CCCCC3)c(=O)c3ccccc3n2c1=O`: the Inhibition in assay [1] is recorded as 0.53%; in assay [2], 1.95%; in assay [3], 1.45%.
Regarding `Cc1cc2nn(CC(=O)NC(C)C)c(=O)n2c(-c2ccc(C(F)(F)F)cc2)n1`, the Inhibition in assay [1] was 3.27%; in assay [2] it was 1.65%; in assay [3], -4.89%.
Regarding `O=c1c2nn(Cc3c(F)cccc3Cl)c(=O)n2ccn1-c1ccccc1`, the Inhibition is reported as 15.43% in assay [1], 1.25% in assay [2] and -4.81% in assay [3].
On to `CCCN(C)c1nccn2c(=O)n(CC(=O)Nc3ccc(C#N)cc3)nc12`, for which the figures for the Inhibition in assay [1], in assay [2] and in assay [3] were 16.62%, 0.92% and -9.74%, respectively.
With `COc1cccc(-n2ccn3c(SCC(=O)c4c(C)[nH]c5ccccc45)nnc3c2=O)c1`, the values for the Inhibition in assay [1], in assay [2] and in assay [3] were 9.67%, 3.81% and -9.48%, respectively.
